Data as given in ChEMBL document CHEMBL3988442, “University of Dundee, Small-Polar-MMV Screening Library” (2021).
The whole screen tested about 66,000 compounds, of which about 960 (1.5%) showed an effect of 50% or more. The list comes from a sample in which strong results are over-represented; it also holds similar structures and randomly drawn compounds.

System: Trypanosoma brucei
Assay: Trypanosoma brucei 72 hour study
Assay type: functional, organism-based
Parameters: scale not given: in the data most compounds retested in dose-response had high values

Cn1nc(COCC2CC2)c2c1CN(CC1CC1)CC2.O=C(O)C(F)(F)F.O=C(O)C(F)(F)F
Percent Effect (30.3 µM, […]): -59.62%

CN(Cc1ccc2c(c1)OCO2)C(=O)c1ccc(C2CCCNC2)cc1 (stereo not given)
Percent Effect (30 µM, 30.03 µM): 78.75%

O=C(NCc1ccc2c(c1)OCO2)c1ccccc1C1CCNC1 (stereo not given)
Percent Effect (30 µM, 30.03 µM): 75.73%

O=C(NCc1ccc2c(c1)CCCO2)c1ccccc1C1CCNC1 (stereo not given)
Percent Effect (30 µM, 30.03 µM): -18.86%

CSc1cccc(CN(C)C(=O)c2ccc(C3CCCNC3)cc2)c1 (stereo not given)
Percent Effect (30 µM, 30.03 µM): 45.3%

CC(C)Cc1cc(CNC(=O)c2ccccc2C2CCNC2)no1 (stereo not given)
Percent Effect (30 µM, 30.03 µM): -25.71%

CN(Cc1ccc2c(c1)OCO2)C(=O)c1ccc(=O)n(C)c1
Percent Effect (30.3 µM, […]): -33.31%

CC(C)OCCCN(Cc1ccncc1)Cc1cccc(F)c1F.Cl
Percent Effect (30.3 µM, […]): -30.88%

N#Cc1ccc(S(=O)(=O)NC(=O)c2csc(-c3ccco3)n2)cc1
Percent Effect (30.3 µM, […]): 2.361%

CCc1ccc(CN2C[C@@H](C)C3(CCN(CC(=O)N(C)C)C3=O)C2)o1.O=C(O)C(F)(F)F (stereo not given in full)
Percent Effect (30.3 µM, […]): 4.737%

CC(=O)N1N=C(c2cccs2)OC1C(=O)NCc1ccc(C)o1 (stereo not given)
Percent Effect (30.3 µM, […]): 9.707%
Percent Effect (10 mM, 10 mM as filed; unlikely as a test dose): -41.55%

O=C(NCCc1ccccc1)NCCN1CCC(c2cccs2)CC1
Percent Effect (30 µM, 30.03 µM): 47.79%

CC(=O)NCCN1CCC(c2cccs2)CC1
Percent Effect (30 µM, 30.03 µM): -43.56%

COc1ccc(CCC(=O)NCCN2CCC(c3cccs3)CC2)cc1
Percent Effect (30 µM, 30.03 µM): 100%

CC1CCCN(Cc2ccnc(-c3cccnc3)n2)C1.O=C(O)CC(O)(CC(=O)O)C(=O)O (stereo not given)
Percent Effect (30.3 µM, […]): 9.831%

O=C(CCCNC(=O)C1CC1)Nc1cnn(-c2ccccc2Cl)c1
Percent Effect (30 µM, 30.03 µM): 60.12%

CS(=O)(=O)NCCC(=O)Nc1cnn(-c2ccccc2Cl)c1
Percent Effect (30.3 µM, […]): -13.82%

O=C(CCN1C(=O)CCC1=O)Nc1cnn(-c2ccccc2Cl)c1
Percent Effect (30 µM, 30.03 µM): -41.29%

O=C(O)C(F)(F)F.O=C(O)C(F)(F)F.O=c1ccc2c(n1Cc1ccncc1)CCN(Cc1ccoc1)CC2
Percent Effect (30 µM, 30.03 µM): -36.06%

Cl.c1nc(CCC2CCCCN2)cc(N2CCCC2)n1 (stereo not given)
Percent Effect (30.3 µM, […]): -10.52%

CC(C)N1CCC(N2CCC(C(=O)N(C)C)CC2)CC1.O=C(O)C(F)(F)F.O=C(O)C(F)(F)F
Percent Effect (30.3 µM, […]): -22.06%

COC(=O)C1CCN(C(=O)c2cc(Br)ccc2-n2cnnn2)CC1
Percent Effect (30 µM, 30.03 µM): -52.11%

CCN1CC(C(=O)N2CCN(c3nsc4ccccc34)CC2)CCC1=O (stereo not given)
Percent Effect (30.3 µM, […]): 18.26%

CC(C)N1CCCC(C(=O)N2CCN(c3nsc4ccccc34)CC2)C1 (stereo not given)
Percent Effect (30.3 µM, […]): 50.26%

NC(=O)N1CCCC(C(=O)N2CCN(c3nsc4ccccc34)CC2)C1 (stereo not given)
Percent Effect (30.3 µM, […]): 39.11%

CN(C)C(=O)c1cnc2n1CCN(Cc1cccnc1)C2.O=C(O)C(F)(F)F.O=C(O)C(F)(F)F
Percent Effect (30.3 µM, […]): -389.6%

O=C(O)C(F)(F)F.O=C(O)C(F)(F)F.O=C(O)C(F)(F)F.c1ccc(CN2CCc3c(COCC4CC4)cncc3C2)nc1
Percent Effect (30.3 µM, […]): -75.06%

CN1C[C@@H](N)C[C@H]1C(=O)N1CCC(CCCc2ccccc2)CC1
Percent Effect (30 µM, 30.03 µM): -31.74%

OC1(CN2CCCCC2)CCN(c2ccc(C(F)(F)F)cn2)C1 (stereo not given)
Percent Effect (30.3 µM, […]): 3.051%

N#CC1=C(N)Nn2c(nnc2-c2ccccc2F)S1
Percent Effect (30 µM, 30.03 µM): -51.04%

CCn1cc(CNc2ccc(F)c(N3CCCS3(=O)=O)c2)cn1
Percent Effect (30 µM, 30.03 µM): -16.14%

CCn1cc(CNc2ccc3nccnc3c2)cn1
Percent Effect (30 µM, 30.03 µM): 99.73%

CCn1cc(CNc2ccc(Br)c(OC)c2)cn1
Percent Effect (30 µM, 30.03 µM): -16.49%

Nc1nccc(N2CCC(c3cc(Cc4ccccc4)n[nH]3)CC2)n1
Percent Effect (30.3 µM, […]): 36.98%

Nc1nc(O)cc(N2CCC(c3cc(Cc4ccccc4)n[nH]3)CC2)n1
Percent Effect (30.3 µM, […]): -102.6%

Nc1cc(N2CCC(c3cc(Cc4ccccc4)n[nH]3)CC2)ccn1
Percent Effect (30.3 µM, […]): 99.46%

COc1cccc(C(=O)NCC(c2cccn2C)N2CCCC2)c1OC (stereo not given)
Percent Effect (30.3 µM, […]): -16.52%

COc1cccc(OC)c1C(=O)NCC(c1cccn1C)N1CCCC1 (stereo not given)
Percent Effect (30.3 µM, […]): 99.38%

COc1ccc(C(=O)NCC(c2cccn2C)N2CCCC2)cc1OC (stereo not given)
Percent Effect (30.3 µM, […]): -9.189%

CO[C@@H]1CCN(C(=O)Cc2ccsc2)[C@H]1Cc1cccnc1.O=C(O)C(F)(F)F
Percent Effect (30.3 µM, […]): -12.88%

Cc1cccc(COC[C@H]2CC[C@H]3[C@H](CCN3C(=O)CC3CC3)O2)n1.O=C(O)C(F)(F)F
Percent Effect (30 µM, 30.03 µM): 22.76%

CCOc1ccc(CN[C@@H]2COC[C@H]2c2ccc(F)cc2)cc1.O=C(O)CC(O)(CC(=O)O)C(=O)O
Percent Effect (30.3 µM, […]): -47.65%

COCCN1C[C@H]2CC[C@@H]1CN(C(=O)CCn1cc(Cl)cn1)C2
Percent Effect (30.3 µM, […]): 4.772%

Cc1nc2c(c(NCc3ccc(-c4ccccn4)s3)n1)CCNCC2
Percent Effect (30.3 µM, […]): 42.43%

Cc1nc2c(c(NCc3cc4ccccc4s3)n1)CCNCC2
Percent Effect (30.3 µM, […]): 99.88%

Cc1nc2c(c(NCC3Cc4ccccc4CN3C)n1)CCNCC2 (stereo not given)
Percent Effect (30.3 µM, […]): 15.13%

Cc1nc2c(c(NCc3nc4ccccc4s3)n1)CCNCC2
Percent Effect (30.3 µM, […]): 53.81%

Cc1nc(CNc2nc(-c3ccco3)nc3c2CCNCC3)n[nH]1
Percent Effect (30 µM, 30.03 µM): 14.93%

Cc1nc2c(c(NCC(O)c3ccccc3Cl)n1)CCNCC2 (stereo not given)
Percent Effect (30 µM, 30.03 µM): -31.73%

CC(C)CN1CCO[C@H]2CCN(c3cnccn3)CC[C@@H]21.O=C(O)C(F)(F)F
Percent Effect (30.3 µM, […]): -43.11%

CCCS(=O)(=O)N1C[C@H]2C[C@H](C(=O)N3CCCC3)[C@@H](C1)O2
Percent Effect (30.3 µM, […]): -3.417%

Cc1occc1C(=O)N1C[C@@H]2OCCN(C(C)C)[C@@H]2C1.O=C(O)C(F)(F)F
Percent Effect (30 µM, 30.03 µM): 5.268%

CS(=O)(=O)N1CCN(CC(O)COc2ccc(Cl)cc2)CC1 (stereo not given)
Percent Effect (10 µM): -47.15%

Cc1csc(CN2CCC[C@]3(C[C@@H](OCC4CC4)CO3)C2)n1.O=C(O)C(F)(F)F
Percent Effect (30 µM, 30.03 µM): -17.53%

Cc1cc(F)ccc1CN1CCC(O)(CN2CCCCC2)C1 (stereo not given)
Percent Effect (30 µM, 30.03 µM): -52.45%

OC1(CN2CCCC2)CCCN(Cc2ccc(F)cc2Cl)C1 (stereo not given)
Percent Effect (30 µM, 30.03 µM): -4.937%

Cc1cc(F)ccc1CN1CCCC(O)(CN2CCCC2)C1 (stereo not given)
Percent Effect (30.3 µM, […]): 54.93%

CN(C)CCN(Cc1ccccn1)Cc1ccnn1C1CCCCO1.O=C(O)CC(O)(CC(=O)O)C(=O)O (stereo not given)
Percent Effect (30.3 µM, […]): -14.13%

Cn1nnc2c1C(COCC1CC1)CN(Cc1ccoc1)C2.O=C(O)C(F)(F)F (stereo not given)
Percent Effect (30 µM, 30.03 µM): 5.795%
